Experimental data taken from paper PMC7862700, “An all-to-all approach to the identification of sequence-specific readers for epigenetic DNA modifications on cytosine”.

Tests used:
Assay in all cases: DAPPL (digital affinity profiling via proximity ligation, sequencing); 10 mM Tris-HCl pH 7.5, 50 mM NaCl, 1 mM DTT, 4% glycerol, room temperature, 30 min; GST-TFs on glutathione beads, 16-mer random dsDNA library, 0.1% formaldehyde crosslink after washing; high values mean tight binding
Settings in all cases: protein: recombinant; tags: N-terminal GST; dsDNA, one strand shown
FLI1 = target: T1, FLI1 (Homo sapiens, UniProt Q01543 1-452)
T1 sequence: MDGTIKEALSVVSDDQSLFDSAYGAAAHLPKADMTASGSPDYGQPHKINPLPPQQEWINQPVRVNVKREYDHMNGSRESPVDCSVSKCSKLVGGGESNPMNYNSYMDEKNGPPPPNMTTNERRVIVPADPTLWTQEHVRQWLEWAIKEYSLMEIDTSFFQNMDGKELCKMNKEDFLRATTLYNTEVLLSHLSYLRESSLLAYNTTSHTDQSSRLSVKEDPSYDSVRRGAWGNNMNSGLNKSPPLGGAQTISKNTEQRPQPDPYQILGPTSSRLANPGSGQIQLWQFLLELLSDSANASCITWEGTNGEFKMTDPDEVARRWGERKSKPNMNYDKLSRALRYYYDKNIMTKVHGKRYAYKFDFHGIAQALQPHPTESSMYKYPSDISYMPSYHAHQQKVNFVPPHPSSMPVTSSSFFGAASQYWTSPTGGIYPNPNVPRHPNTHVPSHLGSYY
Outline: (§1)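 Binding signal is defined as a hexamer's read frequency for one factor over its frequency for the tag-only sample. To obtain reads, GST-fused human transcription factors were expressed in yeast, captured on glutathione beads, barcoded with DNA and pooled with that sample. Pools met 200 nmole of a 16-mer random double-stranded DNA library in Tris/NaCl/DTT/glycerol buffer for 30 min at room temperature before washing, 0.1% formaldehyde crosslinking, proximity ligation (BsaI/T4 ligase, 1 h, 37 °C), PCR and Illumina NextSeq500 sequencing.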

ELK1 = target: T2, ELK1 (Homo sapiens, UniProt P19419 1-428)
T2 sequence: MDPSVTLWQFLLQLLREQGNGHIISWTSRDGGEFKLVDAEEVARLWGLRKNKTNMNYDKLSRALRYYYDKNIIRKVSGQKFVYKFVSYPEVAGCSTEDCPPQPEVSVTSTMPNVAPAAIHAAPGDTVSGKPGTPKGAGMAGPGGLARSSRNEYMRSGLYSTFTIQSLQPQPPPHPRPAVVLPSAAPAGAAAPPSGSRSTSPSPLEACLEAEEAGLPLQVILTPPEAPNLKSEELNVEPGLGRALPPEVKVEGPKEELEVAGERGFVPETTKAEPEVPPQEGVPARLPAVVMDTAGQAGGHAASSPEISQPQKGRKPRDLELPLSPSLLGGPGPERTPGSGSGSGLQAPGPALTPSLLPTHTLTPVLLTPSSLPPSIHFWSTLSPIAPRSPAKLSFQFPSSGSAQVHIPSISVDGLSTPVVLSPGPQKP
Outline: as §1

GABPA = target: T3, GABPA (Homo sapiens, UniProt Q06546 1-454)
T3 sequence: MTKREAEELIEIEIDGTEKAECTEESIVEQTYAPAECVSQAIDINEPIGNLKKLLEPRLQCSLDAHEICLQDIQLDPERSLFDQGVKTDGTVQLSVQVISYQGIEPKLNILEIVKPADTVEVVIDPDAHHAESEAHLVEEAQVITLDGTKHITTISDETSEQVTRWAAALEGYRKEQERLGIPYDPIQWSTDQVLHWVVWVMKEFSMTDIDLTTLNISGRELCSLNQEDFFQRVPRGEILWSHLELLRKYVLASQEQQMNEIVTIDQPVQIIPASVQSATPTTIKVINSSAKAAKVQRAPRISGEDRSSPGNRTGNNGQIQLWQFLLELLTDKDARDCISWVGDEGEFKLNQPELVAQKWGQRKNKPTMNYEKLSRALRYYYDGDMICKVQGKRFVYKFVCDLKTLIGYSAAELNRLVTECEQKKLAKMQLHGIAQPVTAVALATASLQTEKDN
Outline: as §1

ERG = target: T4, ERG (Homo sapiens, UniProt P11308 1-479)
T4 sequence: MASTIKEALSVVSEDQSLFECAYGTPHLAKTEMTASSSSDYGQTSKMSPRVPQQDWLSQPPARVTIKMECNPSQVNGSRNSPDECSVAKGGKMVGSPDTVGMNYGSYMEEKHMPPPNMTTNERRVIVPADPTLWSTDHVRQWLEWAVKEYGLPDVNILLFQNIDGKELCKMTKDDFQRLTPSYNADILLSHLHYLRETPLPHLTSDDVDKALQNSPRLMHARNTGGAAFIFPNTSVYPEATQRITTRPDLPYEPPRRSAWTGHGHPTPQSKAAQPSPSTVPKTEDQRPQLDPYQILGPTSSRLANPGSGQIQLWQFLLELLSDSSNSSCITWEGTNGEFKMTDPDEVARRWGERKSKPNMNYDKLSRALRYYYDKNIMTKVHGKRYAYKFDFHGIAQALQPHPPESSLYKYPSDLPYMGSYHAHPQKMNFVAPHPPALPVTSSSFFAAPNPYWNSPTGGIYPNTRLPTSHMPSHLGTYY
Outline: as §1

ELF1 = ELF1 (Homo sapiens, UniProt P32519 1-619)
Outline: as §1

EHF = target: T5, EHF (Homo sapiens, UniProt Q9NZC4 1-300)
T5 sequence: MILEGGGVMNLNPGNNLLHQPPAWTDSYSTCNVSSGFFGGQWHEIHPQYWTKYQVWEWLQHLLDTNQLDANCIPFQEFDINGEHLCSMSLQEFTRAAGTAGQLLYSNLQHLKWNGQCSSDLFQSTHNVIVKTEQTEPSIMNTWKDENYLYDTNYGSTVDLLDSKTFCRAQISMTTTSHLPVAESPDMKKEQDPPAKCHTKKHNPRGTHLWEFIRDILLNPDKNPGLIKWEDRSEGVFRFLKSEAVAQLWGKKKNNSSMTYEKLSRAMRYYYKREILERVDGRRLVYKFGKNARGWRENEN
Outline: as §1

SPI1 = SPI1 (Homo sapiens, UniProt P17947 1-270)
Outline: as §1

ELK3 = target: T6, ELK3 (Homo sapiens, UniProt P41970 1-407)
T6 sequence: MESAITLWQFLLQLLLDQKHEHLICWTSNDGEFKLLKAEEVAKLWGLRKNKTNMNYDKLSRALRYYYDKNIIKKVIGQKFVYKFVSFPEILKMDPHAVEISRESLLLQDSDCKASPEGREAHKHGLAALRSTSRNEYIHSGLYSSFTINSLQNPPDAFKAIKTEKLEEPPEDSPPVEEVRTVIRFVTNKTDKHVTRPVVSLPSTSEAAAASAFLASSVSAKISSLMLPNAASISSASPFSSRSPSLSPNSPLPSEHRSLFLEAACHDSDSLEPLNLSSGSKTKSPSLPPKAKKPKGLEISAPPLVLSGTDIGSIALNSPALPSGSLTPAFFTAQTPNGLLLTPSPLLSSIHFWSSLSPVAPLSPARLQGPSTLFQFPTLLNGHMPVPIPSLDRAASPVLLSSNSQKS
Outline: as §1

SPIB = SPIB (Homo sapiens, UniProt Q01892 1-262)
Outline: as §1

Sequence of ELF1 (P32519 whole entry): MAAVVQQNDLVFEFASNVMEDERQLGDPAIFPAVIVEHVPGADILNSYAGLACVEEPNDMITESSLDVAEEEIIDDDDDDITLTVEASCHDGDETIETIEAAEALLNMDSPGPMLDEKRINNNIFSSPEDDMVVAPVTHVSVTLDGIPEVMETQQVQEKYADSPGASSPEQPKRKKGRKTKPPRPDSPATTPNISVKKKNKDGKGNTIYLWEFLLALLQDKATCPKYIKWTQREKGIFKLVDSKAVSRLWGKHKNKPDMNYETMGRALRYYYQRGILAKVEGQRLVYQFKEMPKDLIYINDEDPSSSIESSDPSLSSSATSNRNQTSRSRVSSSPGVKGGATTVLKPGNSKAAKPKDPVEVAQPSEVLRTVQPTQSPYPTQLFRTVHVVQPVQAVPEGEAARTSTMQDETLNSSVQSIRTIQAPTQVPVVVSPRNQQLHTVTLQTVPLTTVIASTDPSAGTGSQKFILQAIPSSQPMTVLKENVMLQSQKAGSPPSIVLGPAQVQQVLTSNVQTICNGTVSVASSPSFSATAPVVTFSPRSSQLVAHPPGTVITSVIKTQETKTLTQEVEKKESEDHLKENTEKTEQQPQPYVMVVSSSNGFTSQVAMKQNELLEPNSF
Sequence of SPIB (Q01892 whole entry): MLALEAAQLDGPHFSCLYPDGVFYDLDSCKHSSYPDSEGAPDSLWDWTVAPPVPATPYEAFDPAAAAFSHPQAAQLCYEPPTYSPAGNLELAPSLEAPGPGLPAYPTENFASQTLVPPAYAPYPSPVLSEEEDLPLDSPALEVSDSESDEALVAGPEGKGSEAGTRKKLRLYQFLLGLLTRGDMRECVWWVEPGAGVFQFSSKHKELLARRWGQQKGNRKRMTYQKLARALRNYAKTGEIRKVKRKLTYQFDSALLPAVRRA

Sequence | binding signal (FLI1) | binding signal (ELK1) | binding signal (GABPA) | binding signal (ERG) | binding signal (ELF1) | binding signal (EHF) | binding signal (SPI1) | binding signal (ELK3) | binding signal (SPIB)
GATATG | 1.15 fold enrichment (6-mer frequency, TF over GST control) | 1.06 fold enrichment (6-mer frequency, TF over GST control) | 1.07 fold enrichment (6-mer frequency, TF over GST control) | 1.11 fold enrichment (6-mer frequency, TF over GST control) | 1.03 fold enrichment (6-mer frequency, TF over GST control) | 1.12 fold enrichment (6-mer frequency, TF over GST control) | 1.06 fold enrichment (6-mer frequency, TF over GST control) | 1.04 fold enrichment (6-mer frequency, TF over GST control) | 
GGTGTT | 1.07 fold enrichment (6-mer frequency, TF over GST control) | 1.13 fold enrichment (6-mer frequency, TF over GST control) | 1.11 fold enrichment (6-mer frequency, TF over GST control) | 1.08 fold enrichment (6-mer frequency, TF over GST control) | 1.09 fold enrichment (6-mer frequency, TF over GST control) | 1.04 fold enrichment (6-mer frequency, TF over GST control) |  |  | 1.02 fold enrichment (6-mer frequency, TF over GST control)
CAACAA | 1.08 fold enrichment (6-mer frequency, TF over GST control) | 1.08 fold enrichment (6-mer frequency, TF over GST control) | 1.1 fold enrichment (6-mer frequency, TF over GST control) | 1.01 fold enrichment (6-mer frequency, TF over GST control) | 1.06 fold enrichment (6-mer frequency, TF over GST control) | 1.05 fold enrichment (6-mer frequency, TF over GST control) | 1.02 fold enrichment (6-mer frequency, TF over GST control) | 1.12 fold enrichment (6-mer frequency, TF over GST control) | 
ATACTG | 1.1 fold enrichment (6-mer frequency, TF over GST control) | 1.09 fold enrichment (6-mer frequency, TF over GST control) | 1.16 fold enrichment (6-mer frequency, TF over GST control) | 1.06 fold enrichment (6-mer frequency, TF over GST control) | 1.09 fold enrichment (6-mer frequency, TF over GST control) | 1.1 fold enrichment (6-mer frequency, TF over GST control) | 1.14 fold enrichment (6-mer frequency, TF over GST control) | 1.14 fold enrichment (6-mer frequency, TF over GST control) | 
TGTCCT | 1.37 fold enrichment (6-mer frequency, TF over GST control) | 1.38 fold enrichment (6-mer frequency, TF over GST control) | 1.58 fold enrichment (6-mer frequency, TF over GST control) | 1.38 fold enrichment (6-mer frequency, TF over GST control) | 1.5 fold enrichment (6-mer frequency, TF over GST control) | 1.52 fold enrichment (6-mer frequency, TF over GST control) | 1.44 fold enrichment (6-mer frequency, TF over GST control) | 1.41 fold enrichment (6-mer frequency, TF over GST control) | 1.54 fold enrichment (6-mer frequency, TF over GST control)
CAAGGT | 1.1 fold enrichment (6-mer frequency, TF over GST control) | 1.13 fold enrichment (6-mer frequency, TF over GST control) | 1.03 fold enrichment (6-mer frequency, TF over GST control) | 1.07 fold enrichment (6-mer frequency, TF over GST control) | 1.05 fold enrichment (6-mer frequency, TF over GST control) | 1.13 fold enrichment (6-mer frequency, TF over GST control) | 1.02 fold enrichment (6-mer frequency, TF over GST control) | 1.12 fold enrichment (6-mer frequency, TF over GST control) | 
AAGAAG | 1.05 fold enrichment (6-mer frequency, TF over GST control) | 1.09 fold enrichment (6-mer frequency, TF over GST control) | 1.01 fold enrichment (6-mer frequency, TF over GST control) | 1.06 fold enrichment (6-mer frequency, TF over GST control) | 1.05 fold enrichment (6-mer frequency, TF over GST control) | 1.07 fold enrichment (6-mer frequency, TF over GST control) | 1.13 fold enrichment (6-mer frequency, TF over GST control) | 1.05 fold enrichment (6-mer frequency, TF over GST control) | 
